From PubChem BioAssay (EPA / NIEHS) come the findings set out here.

A structure can be active in one record and inactive in another. Active and inactive are the calls of the source. Rule for the calls: active = hit-call score of the fitted dose curve at least 0.9, where 1 is the maximum; inactive = score below 0.9.

The nature of this assay: ATG_SREBP_CIS: Attagene CIS-FACTORIAL HepG2 Assay for human Sterol Regulatory Element Binding (SREBP) (AID 2282962). The note with it: HepG2 Attagene cis-factorial SREBP reporter, mRNA; actives raise or lower the signal. The procedure:
ATG_CIS is a cell-based, multiplexed-readout assay that uses HepG2, a human liver cell line, with measurements taken at 24 hours after chemical dosing in a 24-well plate.ATG_SREBP_CIS is one of 52 assay component(s) measured or calculated from the ATG_CIS assay. It is designed to make measurements of mRNA induction, a form of inducible reporter, as detected with fluorescence intensity signals by Reverse transcription polymerase chain reaction (RT-PCR) and Capillary electrophoresis technology.Data from the assay component ATG_SREBP_CIS was analyzed into 1 assay endpoint. This assay endpoint, ATG_SREBP_CIS, was analyzed with bidirectional fitting relative to DMSO as the negative control and baseline of activity. Using a type of inducible reporter, measures of mRNA for gain or loss-of-signal activity can be used to understand the reporter gene at the transcription factor-level as they relate to the gene SREBF1. Furthermore, this assay endpoint can be referred to as a primary readout, because this assay has produced multiple assay endpoints where this one serves a reporter gene function. To generalize the intended target to other relatable targets, this assay endpoint is annotated to the dna binding intended target family, where the subfamily is basic helix-loop-helix leucine zipper.
Human liver HepG2 cells are transiently transfected with multiple reporter transcription units (MRTUs) in 6-well plates using FuGene 6 reagent (Roche; 3 ml FuGene/1 mg DNA). The MRTU constructs are regulated by a cis-regulating element (promoter). […] A major difference between the CIS and TRANS system is that in CIS activities of endogenous TFs are measured, whereas the TRANS assay evaluates changes in activities of exogenous, chimeric NR-Gal4 proteins. […] At the end of 24 hour incubation, total RNA was isolated using TriZol reagent (Invitrogen). The isolated RNA is then reverse-transcribed using oligo(dT) primer and Mo-MLV reverse transcriptase (Invitrogen) with DNAse I (Ambion) treatment for 30 min. The one-tenth of the produced cDNA was amplified by PCR using Taq DNA polymerase (Invitrogen) and two reporter sequence-specific primers. The PCR products were fluorescently labeled by primer extension with 6-arboxyfluorescein (6-FAM) 5'-labeled reporter sequence-specific primer (2 min at 95 C, 20 s at 68 C and 10 min at 72 C) and these products were digested with 5U of HpaI (New England Biolabs) for 2h at 37 C. The fragments were purified using Qiaquick PCR columns (Qiagen), analyzed on an ABI 3130xL genetic analyzer (Applied Biosystems) with peak positions identified by using a set of X-rhodamine (ROX)-labeled MapMarker1000 molecular weight standards (BioVentures). The raw capillary electrophoresis data was processed using Attagraph software (Attagene).
For `COC(=O)C=C(C)OP(=O)(OC)OC`, the result was inactive. For orientation: AC50 means the midpoint of the concentration-response curve, whichever way the signal moves. On to `CC1COC(Cn2cncn2)(c2ccc(Oc3ccc(Cl)cc3)cc2Cl)O1` (stereo not given), for which the AC50 is 1.97 µM (active). As for `N#Cc1nn(-c2c(Cl)cc(C(F)(F)F)cc2Cl)c(N)c1S(=O)C(F)(F)F` (stereo not given), the outcome was inactive.

In the case of `Cc1cc(Cl)ccc1OCC(=O)O`, the result was inactive. As for `CCCC1COC(Cn2cncn2)(c2ccc(Cl)cc2Cl)O1` (stereo not given), the result was inactive and the AC50 was 15.9 µM (active).

For `CCNc1nc(Cl)nc(NC(C)C)n1`, the call was inactive. As for `OC(c1ccc(Cl)cc1)(c1cncnc1)c1ccccc1Cl` (stereo not given), the compound was classed as inactive.

As for `CC(Oc1ccc(Cl)cc1Cl)C(=O)O` (stereo not given), the call was inactive.

As for `CCCCOC(=O)c1ccccc1C(=O)OCCCC`, the compound was called inactive and the AC50 is 75.8 µM (active). Turning to `O=C(O)c1nc(Cl)ccc1Cl`, the outcome was inactive. With `Oc1ccccc1-c1ccccc1`, the half-maximal activity concentration (AC50) was 150 µM (active) and the call was inactive.

As to `Fc1ccc(Oc2ccnc3cc(Cl)cc(Cl)c23)cc1`, the compound was classed as inactive. Take `CCCCC(CC)COC(=O)c1ccccc1C(=O)OCC(CC)CCCC` (stereo not given): the compound was classed as inactive. On to `COc1nc(C)nc(NC(=O)NS(=O)(=O)c2ccccc2CCC(F)(F)F)n1`, for which the compound was classed as inactive. Regarding `CC(C)Oc1cc(-n2nc(C(C)(C)C)oc2=O)c(Cl)cc1Cl`, the compound was called inactive.

As to `CNC(=O)ON=CC(C)(C)SC`, the call was inactive.

For the compound `CCON=C(CC)C1=C(O)CC(c2c(C)cc(C)cc2C)CC1=O` (stereo not given), the outcome was inactive. Regarding `COC(=O)N(OC)c1ccccc1COc1ccn(-c2ccc(Cl)cc2)n1`, the compound was classed as inactive. Turning to `Cc1ccc(-c2c(Cl)nc(C#N)n2S(=O)(=O)N(C)C)cc1`, the outcome was inactive. Consider `CN(C)C(=S)SSC(=S)N(C)C`, for which the compound was called inactive.

For the compound `O=C(O)COc1nc(Cl)c(Cl)cc1Cl`, the result was inactive.

Consider `COc1cnc(OC)n2nc(NS(=O)(=O)c3c(OCC(F)F)cccc3C(F)(F)F)nc12`, for which the result was inactive. The same measure, in the same setting: then `COc1ccc(C(c2ccc(OC)cc2)C(Cl)(Cl)Cl)cc1`, with “inactive”. In the case of `CCOc1cc(Oc2ccc(C(F)(F)F)cc2Cl)ccc1[N+](=O)[O-]`, the outcome was inactive. Still for that read-out and setting: then `CNC(=S)S`, with “inactive”; and `CON(C)C(=O)Nc1ccc(Cl)c(Cl)c1`, with “inactive”.

In the case of `COc1nc(NC(C)C)nc(NC(C)C)n1`, the outcome was inactive. Consider `COP(=S)(OC)Oc1nc(Cl)c(Cl)cc1Cl`, for which the AC50 was 32 µM (active). Turning to `CCCCNC(=O)n1c(NC(=O)OC)nc2ccccc21`, the outcome was inactive. Regarding `C=CC1(C)OC(=O)N(c2cc(Cl)cc(Cl)c2)C1=O` (stereo not given), the compound was called inactive. For the compound `COC(=O)c1ccccc1C(=O)OC`, the result was inactive. As for `CO/C=C(/C(=O)OC)c1ccccc1Oc1cc(Oc2ccccc2C#N)ncn1`, the compound was classed as inactive and the AC50 was 32.4 µM (active) [middle of 4 runs]. In the case of `CC(C)C1(C)N=C(c2nc3ccccc3cc2C(=O)O)NC1=O` (stereo not given), the call was inactive.

Take `CCCCNC(=O)OCC#CI`: the result was inactive. As for `CCOC(=O)C(Cl)Cc1cc(-n2nc(C)n(C(F)F)c2=O)c(F)cc1Cl` (stereo not given), the compound was called inactive. Consider `CC1=C(C(=O)Nc2ccccc2)SCCO1`, for which the result was inactive.
